Structures are written as SMILES. The source made the active and inactive calls. How the calls were made is not given here.

This is an account of results in PubChem BioAssay AID651907 (Vanderbilt Specialized Chemistry Center, 2012).

The test concerns the target Histone deacetylase 7 (Homo sapiens) (UniProt Q8WUI4). Briefly: HDAC7 deacetylase inhibition, profiling panel, selectivity assay for E-cadherin restoration project, biochemical, human (AID 651907). Particulars: recombinant HDAC7, fluorogenic class IIa substrate; series mostly up to 10 µM.

Histone deacetylase 7 (Homo sapiens), sequence (Q8WUI4 whole entry, looked up): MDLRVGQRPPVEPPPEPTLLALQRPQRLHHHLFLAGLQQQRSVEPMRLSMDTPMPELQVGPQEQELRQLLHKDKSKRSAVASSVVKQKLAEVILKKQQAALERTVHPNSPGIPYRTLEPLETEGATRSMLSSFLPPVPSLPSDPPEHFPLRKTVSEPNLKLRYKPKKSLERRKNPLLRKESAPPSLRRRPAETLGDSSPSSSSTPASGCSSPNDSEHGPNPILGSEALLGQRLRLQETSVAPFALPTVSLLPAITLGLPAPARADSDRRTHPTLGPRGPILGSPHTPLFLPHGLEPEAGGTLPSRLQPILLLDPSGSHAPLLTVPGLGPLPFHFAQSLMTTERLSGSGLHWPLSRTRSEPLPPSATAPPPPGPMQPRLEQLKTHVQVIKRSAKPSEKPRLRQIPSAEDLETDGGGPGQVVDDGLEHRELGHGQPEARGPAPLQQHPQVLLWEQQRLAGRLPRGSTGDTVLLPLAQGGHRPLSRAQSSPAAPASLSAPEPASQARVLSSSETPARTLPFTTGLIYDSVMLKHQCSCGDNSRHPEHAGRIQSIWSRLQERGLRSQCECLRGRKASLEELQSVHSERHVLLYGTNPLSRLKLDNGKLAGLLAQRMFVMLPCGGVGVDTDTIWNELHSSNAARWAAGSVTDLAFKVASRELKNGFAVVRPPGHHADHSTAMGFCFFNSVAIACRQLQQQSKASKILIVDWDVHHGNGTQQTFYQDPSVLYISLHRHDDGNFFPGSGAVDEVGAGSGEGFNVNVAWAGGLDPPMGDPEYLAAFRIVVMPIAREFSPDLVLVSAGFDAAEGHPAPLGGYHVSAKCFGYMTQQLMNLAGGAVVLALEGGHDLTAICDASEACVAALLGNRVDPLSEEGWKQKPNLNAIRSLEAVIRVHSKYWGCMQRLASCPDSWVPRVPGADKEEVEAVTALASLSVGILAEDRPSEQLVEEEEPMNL

Consider `O=C(NCCCNC(=O)c1ccc[nH]c1=O)c1cc(-c2ccccc2)on1`, for which the result was inactive.
